Of roughly 8,800 targets only a part is listed; those with a hit were picked by preference. About 0.5% of all pairs of compound and target were hits. A number with no mark means an inactive call.
Experiments:
Assay in all cases: log2 fold change, soluble protein after heating vs DMSO (PISA); higher = thermal stabilisation; K562 lysate, 10 uM; active = over 0.2 and 3.5 SD of the protein, either way, in both replicates (recomputed)
nilotinib = compound: Cc1cn(-c2cc(NC(=O)c3ccc(C)c(Nc4nccc(-c5cccnc5)n4)c3)cc(C(F)(F)F)c2)cn1 [nilotinib]
Procedure, shortened: (§1)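 Values give the log-two fold change in thermal stability against solvent controls, from duplicates. Crude K562 extract at 1 mg/mL protein, made by dounce homogenisation in PBS pH 7.4 with 1 mM MgCl2, was treated with 10 μM compound for 30 min. After 3 min heating across 48°C-58°C, aliquots were pooled, adjusted to 0.5% NP-40 at 4°C and centrifuged at 21,000xg for 90 min. The supernatant was measured by TMTpro 16plex LC-MS/MS with channel sums equalised.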

[1] = compound: Cc1nc(Nc2n[nH]c3c2CN(C(=O)N[C@H](CN(C)C)c2ccccc2)C3(C)C)c2sccc2n1
Procedure, shortened: as §1

dasatinib = compound: Cc1nc(Nc2ncc(C(=O)Nc3c(C)cccc3Cl)s2)cc(N2CCN(CCO)CC2)n1 [dasatinib]
Procedure, shortened: as §1

[2] = compound: Cc1ncc(-c2ccnc(Nc3ccc(S(C)(=O)=O)cc3)n2)n1C(C)C
Procedure, shortened: as §1

[3] = compound: Cn1cc(-c2ccc3c(c2)CCN3C(=O)Cc2cccc(C(F)(F)F)c2)c2c(N)ncnc21
Procedure, shortened: as §1

quisinostat = compound: Cn1cc(CNCC2CCN(c3ncc(C(=O)NO)cn3)CC2)c2ccccc21 [quisinostat]
Procedure, shortened: as §1

tipifarnib = compound: Cn1cncc1[C@@](N)(c1ccc(Cl)cc1)c1ccc2c(c1)c(-c1cccc(Cl)c1)cc(=O)n2C [tipifarnib]
Procedure, shortened: as §1

[4] = compound: NC(=O)Nc1cc(-c2cccc(F)c2)sc1C(=O)N[C@H]1CCCNC1
Procedure, shortened: as §1

[5] = compound: NC(=O)c1cnc(N[C@@H]2CCCC[C@@H]2N)nc1Nc1cccc(-n2nccn2)c1
Procedure, shortened: as §1

[6] = compound: NC1(c2ccc(-c3nc4ccn5c(=O)[nH]nc5c4cc3-c3ccccc3)cc2)CCC1
Procedure, shortened: as §1

[7] = compound: NCC(=O)Nc1ccc(-n2nc(C(F)(F)F)cc2-c2ccc3c(ccc4ccccc43)c2)cc1
Procedure, shortened: as §1

vorinostat = compound: O=C(CCCCCCC(=O)Nc1ccccc1)NO [vorinostat]
Procedure, shortened: as §1

silmitasertib = compound: O=C(O)c1ccc2c(c1)nc(Nc1cccc(Cl)c1)c1ccncc12 [silmitasertib]
Procedure, shortened: as §1

[8] = compound: O=C1NC(=O)C(c2cnc3ccccn23)=C1c1cn2c3c(cc(F)cc13)CN(C(=O)N1CCCCC1)CC2
Procedure, shortened: as §1

entospletinib = compound: c1cn2cc(-c3ccc4cn[nH]c4c3)nc(Nc3ccc(N4CCOCC4)cc3)c2n1 [entospletinib]
Procedure, shortened: as §1

UniProt Q9UN37, sequence (Q9UN37 whole entry, looked up): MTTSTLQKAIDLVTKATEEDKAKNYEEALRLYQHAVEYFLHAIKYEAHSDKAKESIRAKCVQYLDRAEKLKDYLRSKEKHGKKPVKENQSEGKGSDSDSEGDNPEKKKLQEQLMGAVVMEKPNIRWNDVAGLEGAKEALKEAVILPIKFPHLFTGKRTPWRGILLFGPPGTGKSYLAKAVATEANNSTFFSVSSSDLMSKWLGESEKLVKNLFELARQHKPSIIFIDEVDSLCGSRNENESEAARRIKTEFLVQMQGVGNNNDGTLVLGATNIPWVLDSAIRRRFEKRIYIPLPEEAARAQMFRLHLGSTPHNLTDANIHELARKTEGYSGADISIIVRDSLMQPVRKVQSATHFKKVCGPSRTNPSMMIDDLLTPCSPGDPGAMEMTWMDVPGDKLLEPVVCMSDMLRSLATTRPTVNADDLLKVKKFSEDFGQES
UniProt Q14694, sequence (Q14694 whole entry, looked up): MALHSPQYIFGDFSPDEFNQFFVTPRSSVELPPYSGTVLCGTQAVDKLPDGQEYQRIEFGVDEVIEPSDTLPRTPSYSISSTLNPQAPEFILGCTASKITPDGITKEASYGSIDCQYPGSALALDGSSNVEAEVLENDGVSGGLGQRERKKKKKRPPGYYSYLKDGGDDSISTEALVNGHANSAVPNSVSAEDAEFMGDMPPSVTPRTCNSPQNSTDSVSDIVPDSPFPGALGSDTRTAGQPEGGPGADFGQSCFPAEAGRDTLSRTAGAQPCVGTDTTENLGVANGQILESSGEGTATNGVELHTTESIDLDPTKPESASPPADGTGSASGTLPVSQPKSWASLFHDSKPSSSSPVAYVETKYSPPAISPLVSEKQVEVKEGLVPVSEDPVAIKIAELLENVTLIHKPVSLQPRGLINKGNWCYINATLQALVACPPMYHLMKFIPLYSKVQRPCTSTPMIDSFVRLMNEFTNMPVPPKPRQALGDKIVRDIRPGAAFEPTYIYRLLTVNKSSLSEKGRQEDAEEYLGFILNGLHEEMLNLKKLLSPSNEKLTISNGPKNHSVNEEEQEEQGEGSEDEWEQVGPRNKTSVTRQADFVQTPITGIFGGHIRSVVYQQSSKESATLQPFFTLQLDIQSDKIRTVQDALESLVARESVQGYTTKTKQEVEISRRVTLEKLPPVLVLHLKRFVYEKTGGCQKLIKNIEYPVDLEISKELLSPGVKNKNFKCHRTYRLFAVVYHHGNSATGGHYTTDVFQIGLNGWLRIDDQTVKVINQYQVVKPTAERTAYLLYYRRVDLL
UniProt Q9H6S0, sequence (Q9H6S0 whole entry, looked up): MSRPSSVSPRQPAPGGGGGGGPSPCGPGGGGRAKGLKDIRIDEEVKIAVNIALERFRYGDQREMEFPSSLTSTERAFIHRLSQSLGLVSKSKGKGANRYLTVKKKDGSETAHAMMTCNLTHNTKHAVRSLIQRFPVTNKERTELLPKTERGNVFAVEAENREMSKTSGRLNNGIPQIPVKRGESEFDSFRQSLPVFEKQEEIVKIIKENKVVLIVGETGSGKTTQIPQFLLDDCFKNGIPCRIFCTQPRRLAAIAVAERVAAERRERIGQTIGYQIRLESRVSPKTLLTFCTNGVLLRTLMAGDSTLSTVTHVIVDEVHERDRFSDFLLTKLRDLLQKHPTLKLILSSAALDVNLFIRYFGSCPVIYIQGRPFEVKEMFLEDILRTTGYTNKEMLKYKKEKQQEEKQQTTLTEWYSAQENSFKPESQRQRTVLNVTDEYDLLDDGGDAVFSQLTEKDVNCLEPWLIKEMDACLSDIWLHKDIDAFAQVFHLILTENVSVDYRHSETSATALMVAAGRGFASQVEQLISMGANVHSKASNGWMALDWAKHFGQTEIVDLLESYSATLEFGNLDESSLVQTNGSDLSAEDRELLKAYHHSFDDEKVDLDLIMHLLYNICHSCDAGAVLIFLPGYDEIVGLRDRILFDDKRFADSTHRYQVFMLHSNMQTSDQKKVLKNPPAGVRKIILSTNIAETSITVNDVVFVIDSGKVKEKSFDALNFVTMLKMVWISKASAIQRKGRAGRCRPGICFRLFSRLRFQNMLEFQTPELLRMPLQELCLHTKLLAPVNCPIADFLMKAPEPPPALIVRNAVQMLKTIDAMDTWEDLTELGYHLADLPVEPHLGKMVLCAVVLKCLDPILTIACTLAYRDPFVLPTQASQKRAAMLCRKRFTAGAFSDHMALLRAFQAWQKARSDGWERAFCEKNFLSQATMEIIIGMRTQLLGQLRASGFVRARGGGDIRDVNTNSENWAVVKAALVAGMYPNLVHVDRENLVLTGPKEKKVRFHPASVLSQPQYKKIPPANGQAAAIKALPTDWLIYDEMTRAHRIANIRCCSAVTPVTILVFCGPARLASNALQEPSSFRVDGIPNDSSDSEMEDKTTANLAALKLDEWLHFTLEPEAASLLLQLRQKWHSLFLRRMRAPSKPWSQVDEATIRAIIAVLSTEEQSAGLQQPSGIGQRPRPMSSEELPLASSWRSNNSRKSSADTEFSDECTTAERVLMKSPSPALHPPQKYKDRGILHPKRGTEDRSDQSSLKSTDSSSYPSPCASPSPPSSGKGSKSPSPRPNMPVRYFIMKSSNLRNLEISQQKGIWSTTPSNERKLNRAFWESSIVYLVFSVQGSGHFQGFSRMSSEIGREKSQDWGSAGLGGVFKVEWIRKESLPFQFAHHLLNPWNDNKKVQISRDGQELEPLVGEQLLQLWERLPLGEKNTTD
UniProt Q86U90, sequence (Q86U90 whole entry, looked up): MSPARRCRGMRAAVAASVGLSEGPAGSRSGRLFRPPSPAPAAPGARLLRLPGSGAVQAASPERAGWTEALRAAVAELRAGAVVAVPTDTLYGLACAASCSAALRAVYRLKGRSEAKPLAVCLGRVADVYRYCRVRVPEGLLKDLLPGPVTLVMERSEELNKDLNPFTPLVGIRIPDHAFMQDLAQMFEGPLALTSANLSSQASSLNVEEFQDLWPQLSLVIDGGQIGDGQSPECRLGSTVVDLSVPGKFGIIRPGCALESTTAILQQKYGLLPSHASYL
UniProt Q9NZ43, sequence (Q9NZ43 whole entry, looked up): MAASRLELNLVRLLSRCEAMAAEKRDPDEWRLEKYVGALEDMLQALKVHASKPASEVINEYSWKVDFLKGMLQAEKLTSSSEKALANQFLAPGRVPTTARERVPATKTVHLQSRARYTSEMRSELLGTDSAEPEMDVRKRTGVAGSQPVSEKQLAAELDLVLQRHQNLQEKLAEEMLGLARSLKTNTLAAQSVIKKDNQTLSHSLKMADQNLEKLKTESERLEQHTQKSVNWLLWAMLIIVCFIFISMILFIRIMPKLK
UniProt O15014, sequence (O15014 whole entry, looked up): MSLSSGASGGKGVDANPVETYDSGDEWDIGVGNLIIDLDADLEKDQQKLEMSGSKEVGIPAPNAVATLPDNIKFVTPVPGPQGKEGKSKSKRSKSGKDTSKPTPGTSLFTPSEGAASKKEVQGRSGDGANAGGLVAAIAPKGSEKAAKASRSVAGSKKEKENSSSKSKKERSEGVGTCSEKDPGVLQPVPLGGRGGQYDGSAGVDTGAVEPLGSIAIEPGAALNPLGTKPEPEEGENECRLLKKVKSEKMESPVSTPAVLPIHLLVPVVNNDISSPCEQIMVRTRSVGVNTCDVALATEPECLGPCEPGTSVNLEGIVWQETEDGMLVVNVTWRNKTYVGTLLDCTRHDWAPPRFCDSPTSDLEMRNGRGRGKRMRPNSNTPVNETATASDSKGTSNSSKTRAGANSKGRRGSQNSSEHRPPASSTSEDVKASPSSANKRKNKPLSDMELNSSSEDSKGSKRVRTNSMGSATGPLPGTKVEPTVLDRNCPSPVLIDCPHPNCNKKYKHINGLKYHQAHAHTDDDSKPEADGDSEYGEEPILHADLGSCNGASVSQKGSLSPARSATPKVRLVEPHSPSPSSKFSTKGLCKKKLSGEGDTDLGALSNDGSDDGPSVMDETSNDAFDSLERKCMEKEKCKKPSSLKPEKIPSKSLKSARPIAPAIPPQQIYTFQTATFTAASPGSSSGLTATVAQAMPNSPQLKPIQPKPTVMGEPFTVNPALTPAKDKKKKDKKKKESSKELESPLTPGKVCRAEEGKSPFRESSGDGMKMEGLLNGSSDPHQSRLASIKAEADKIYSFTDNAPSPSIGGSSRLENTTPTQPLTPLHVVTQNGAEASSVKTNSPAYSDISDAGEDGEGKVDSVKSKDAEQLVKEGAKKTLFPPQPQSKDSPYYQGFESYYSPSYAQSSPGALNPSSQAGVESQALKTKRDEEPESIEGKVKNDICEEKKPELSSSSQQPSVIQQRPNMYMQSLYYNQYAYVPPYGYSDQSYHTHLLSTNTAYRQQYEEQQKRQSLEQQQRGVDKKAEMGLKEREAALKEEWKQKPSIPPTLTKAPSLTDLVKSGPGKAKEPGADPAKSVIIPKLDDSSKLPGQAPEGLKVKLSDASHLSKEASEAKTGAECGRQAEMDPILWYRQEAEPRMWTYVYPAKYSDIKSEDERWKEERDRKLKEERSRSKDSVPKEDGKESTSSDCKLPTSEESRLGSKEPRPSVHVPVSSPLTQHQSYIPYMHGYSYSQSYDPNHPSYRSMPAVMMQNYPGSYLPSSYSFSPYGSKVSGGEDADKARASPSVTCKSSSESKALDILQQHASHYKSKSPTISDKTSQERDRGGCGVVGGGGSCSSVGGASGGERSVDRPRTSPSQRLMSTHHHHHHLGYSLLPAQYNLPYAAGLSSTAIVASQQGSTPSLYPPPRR
UniProt O95619, sequence (O95619 whole entry, looked up): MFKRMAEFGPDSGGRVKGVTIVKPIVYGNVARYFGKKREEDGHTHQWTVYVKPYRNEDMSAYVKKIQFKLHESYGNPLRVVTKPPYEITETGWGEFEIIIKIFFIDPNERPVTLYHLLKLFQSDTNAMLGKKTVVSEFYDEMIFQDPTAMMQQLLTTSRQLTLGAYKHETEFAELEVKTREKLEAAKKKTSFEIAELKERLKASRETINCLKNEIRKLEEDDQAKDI
UniProt Q96NC0, sequence (Q96NC0 whole entry, looked up): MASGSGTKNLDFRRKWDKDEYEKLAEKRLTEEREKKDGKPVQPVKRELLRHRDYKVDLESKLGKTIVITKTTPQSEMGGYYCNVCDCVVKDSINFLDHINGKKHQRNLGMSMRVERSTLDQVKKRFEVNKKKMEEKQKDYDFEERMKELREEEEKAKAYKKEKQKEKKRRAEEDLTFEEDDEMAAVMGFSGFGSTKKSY

Target | log2 fold change (nilotinib) | log2 fold change [1] | log2 fold change (dasatinib) | log2 fold change [2] | log2 fold change [3] | log2 fold change (quisinostat) | log2 fold change (tipifarnib) | log2 fold change [4] | log2 fold change [5] | log2 fold change [6] | log2 fold change [7] | log2 fold change (vorinostat) | log2 fold change (silmitasertib) | log2 fold change [8] | log2 fold change (entospletinib)
VRK2 (UniProt Q86Y07) | 0.048 | 0.219 | 0.185 | 0.017 | 0.17 | -0.044 | -0.018 | 0.026 | -0.003 | -0.006 | -0.158 | -0.166 | -0.022 | 0.039 | -0.064
VPS4A (UniProt Q9UN37) | -0.011 | 0.008 | -0.075 | 0.002 | 0.056 | -0.027 | 0.023 | 0.019 | 0.004 | -0.011 | -0.026 | -0.356 (active) | 0.059 | -0.013 | 0.038
YEATS4 (UniProt O95619) | 0.1 | 0.154 | 0.11 | -0.196 | 0.035 | -0.038 | 0.071 | -0.011 | 0.018 | 0.044 | 0.042 | 0.057 | -0.029 | -0.046 | -0.037
XPOT (UniProt O43592) | -0.011 | -0.017 | -0.064 | 0 | -0.004 | -0.056 | 0.005 | 0.037 | 0.003 | -0.001 | -0.012 | -0.656 (active) | 0.035 | 0.009 | 0.037
WDR36 (UniProt Q8NI36) | 0.003 | -0.015 | 0.012 | 0.002 | 0.025 | -0.014 | -0.002 | 0.03 | -0.004 | -0.01 | -0.051 | -0.345 (active) | 0.044 | 0.028 | -0.011
ZNF609 (UniProt O15014) | -0.14 | -0.023 | -0.014 | 0.001 | -0.044 | -0.006 | 0.01 | 0.061 | -0.015 | 0.003 | 0.184 | -0.309 (active) | 0.041 | -0.013 | -0.026
XAB2 (UniProt Q9HCS7) | 0.032 | -0.002 | -0.051 | 0.048 | 0.017 | 0.106 | -0.046 | 0.046 | -0.025 | -0.01 | -0.012 | -0.259 (active) | 0.005 | -0.023 | -0.006
ZKSCAN8 (UniProt Q15776) | 0.05 | 0.015 | -0.096 | -0.03 | 0.026 | -0.134 | 0.101 | 0.005 | -0.029 | -0.064 | 0.015 | 0.229 | -0.005 | 0.055 | -0.002
YTHDC2 (UniProt Q9H6S0) | 0.006 | -0.001 | -0.043 | 0.03 | 0.03 | -0.046 | 0.022 | 0.06 | -0.007 | -0.054 | 0.061 | -0.231 (active) | -0.007 | 0.018 | 0.013
ZMAT2 (UniProt Q96NC0) | -0.014 | 0.037 | 0.022 | 0.027 | 0.033 | -0.066 | -0.013 | -0.044 | 0.002 | -0.03 | 0.033 | 0.188 | -0.051 | -0.024 | 0.021
USP34 (UniProt Q70CQ2) | -0.018 | -0.002 | -0.042 | -0.018 | 0.023 | -0.041 | 0.021 | 0.074 | 0.018 | 0 | 0.005 | -0.208 (active) | 0.05 | -0.012 | -0.005
UNC13D (UniProt Q70J99) | 0.043 | -0.014 | -0.05 | 0 | 0 | -0.079 | -0.006 | 0.05 | 0.022 | -0.024 | 0.022 | -0.211 (active) | 0.002 | -0.006 | 0.026
USP10 isoform 2 (UniProt Q14694) | -0.022 | 0.013 | -0.058 | 0.013 | -0.013 | -0.081 | -0.007 | 0.034 | -0.011 | -0.012 | 0.022 | -0.294 (active) | 0 | -0.002 | -0.002
USE1 (UniProt Q9NZ43) | -0.019 | 0.038 | 0.068 | 0.057 | 0.02 | 0.08 | -0.021 | 0.029 | -0.027 | 0.025 | -0.113 | -0.029 | 0.028 | 0.053 | -0.036
YWHAQ (UniProt P27348) | -0.008 | -0.005 | 0.04 | 0.037 | 0.011 | 0.095 | 0.019 | -0.023 | -0.035 | 0.014 | -0.047 | -0.052 | -0.012 | 0.013 | 0.022
WDR41 (UniProt Q9HAD4) | -0.012 | -0.023 | 0.028 | -0.011 | 0.005 | -0.036 | -0.077 | -0.009 | -0.032 | -0.017 | -0.017 | -0.284 (active) | 0.022 | -0.08 | 0.01
YRDC (UniProt Q86U90) | 0 | 0.021 | 0.022 | 0.018 | -0.019 | -0.019 | 0.008 | -0.004 | 0.01 | -0.003 | 0.024 | -0.424 (active) | 0.006 | -0.017 | -0.016
VPS35L (UniProt Q7Z3J2) | -0.019 | -0.006 | -0.088 | 0.022 | 0.008 | -0.046 | 0.03 | 0.043 | 0.001 | -0.044 | 0.019 | -0.266 (active) | 0.027 | -0.006 | 0.015
YME1L1 (UniProt Q96TA2) | 0.011 | -0.06 | 0 | 0.026 | -0.044 | -0.045 | -0.019 | 0.016 | 0.06 | -0.059 | -0.001 | 0.04 | 0.007 | -0.008 | 0.02
XPO5 (UniProt Q9HAV4) | -0.025 | -0.016 | -0.068 | 0.013 | 0.005 | -0.092 | -0.015 | 0.029 | 0.023 | -0.024 | 0 | -0.574 (active) | 0.035 | 0.011 | 0.015

Reference: the supplement of paper PMC10849652
